Among all 290,000 compounds or so, about 3,500 (1.2%) were called active.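 The calls were made as follows: active = inhibition above the campaign mean inhibition over all tested compounds plus 3 SD (cut at about 28% in these data); inactive = the rest.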 Shown is part of a subset that was picked to be rich in actives.
Test system: M18 aspartyl aminopeptidase (Plasmodium falciparum 3D7)
Assay: PfM18AAP inhibitors, malaria aminopeptidase, primary screen, biochemical, QFRET, recombinant enzyme (AID 1822);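 also: 0% = plate median of test compound wells and 100% = 2 mM ZnCl2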
Conditions: H-Glu-NHMec fluorogenic cleavage, at 7.35 µM, hits give high values

Structure (SMILES)	inhibition
CSc1nccc(NC(=O)c2ccc(C(C)(C)C)cc2)n1	-0.09% (inactive)
COc1ccc(N2CCN(c3ccc([N+](=O)[O-])cc3Cl)CC2)cc1	-8.52% (inactive)
S=C(c1ccccc1)N1CCCC1	-1.81% (inactive)
COc1ccc(OC)c(/C=N/NC(=O)CSc2nnc(C)n2-c2ccccc2)c1	-0.06% (inactive)
CCOC(=O)c1c(N)sc2c1CCCC2=O	13.3% (inactive)
Cc1ccc(NC(=O)CSc2sc3c(O)cc(=O)[nH]c3c2C#N)cc1C	9.88% (inactive)
C=CCn1c(SCc2ccccc2)nc2c1c(=O)[nH]c(=O)n2C	-4.12% (inactive)
COC(=O)c1ccc(OC(=O)c2cnccn2)cc1	5.19% (inactive)
COc1cccc(CC(=O)Nc2nc(-c3ccc(OC)c(OC)c3)cs2)c1	-8.12% (inactive)
O=C(CCC1CCCC1)N=C1SC2CS(=O)(=O)CC2N1Cc1ccccc1 (centres undefined)	9.31% (inactive)
COc1cc(NC(=S)N2CCCC(C)C2)c(OC)cc1Cl (centres undefined)	33.9% (active)
CCOc1ccc(-n2c(O)c(/C=N/Nc3nnc(C)c(=O)[nH]3)c3ccccc3c2=O)cc1	34% (active)
Cn1sc(=O)c2cc(S(=O)(=O)NC3CC3)ccc21	43% (active)
O=c1[nH]c(NCCO)nnc1Cc1ccc(Cl)cc1	5.33% (inactive)
CCOc1cc(/C=C2\SC(N3CCCC(C)C3)=NC2=O)ccc1O (centres undefined)	9.44% (inactive)
O=[N+]([O-])c1ccc(O)c(/C=N/Nc2ccccc2[N+](=O)[O-])c1	-13% (inactive)
C[C@H](NC(=O)c1nc[nH]c1C(=O)NCC(=O)OC(C)(C)C)c1ccccc1	1.03% (inactive)
Cc1ccc2c(c1)sc1ncc(NC(=O)c3ccccc3)c(=O)n12	-1.31% (inactive)
CCc1cc(=O)oc2c(C)c(OCC(=O)NCCN3CCOCC3)ccc12	-0.48% (inactive)
CC(C)(C)c1ccc(CN2C(=O)c3ccccc3S2(=O)=O)cc1	7.13% (inactive)
CN(C(=O)CC1C(=O)NCCN1Cc1ccc2ccccc2c1)C1CCOCC1 (centres undefined)	9.14% (inactive)
Cc1cc(N2CCN(c3ccccc3)CC2)nc(N2CCOCC2)n1	-12.7% (inactive)
Oc1ccccc1N1CCN(C(=S)NCc2ccccc2)CC1	9.57% (inactive)
Cc1nc(N=C(N)N)nc2c(C)cccc12	3.01% (inactive)

Structure (SMILES)	inhibition
Oc1ccc(Br)cc1/C=N/Nc1ccccn1	15.5% (inactive)
Cc1cc(=O)n2nc(N3CCCC(C(=O)NCc4cccc(Cl)c4)C3)sc2n1 (centres undefined)	0.59% (inactive)
O=C(CSc1ncn[nH]1)Nc1nc(-c2cccc([N+](=O)[O-])c2)cs1	41.6% (active)
CN(C)S(=O)(=O)c1ccc(N2CCCC2)c(C(=O)Nc2cccc(F)c2)c1	-1.31% (inactive)
CC(C)=C(NC(=O)c1ccccc1)C(=O)N/N=C(\C)c1ccccc1O	-2.21% (inactive)
O=C1C2CCCN2C(=O)N1CCCCN1CCN(c2cccc(C(F)(F)F)c2)CC1 (centres undefined)	-6.19% (inactive)
C=CCNC(=O)c1ccccc1SCc1c(C)noc1C	-1.38% (inactive)
Cn1ncc(Br)c1C(=O)NC1CCCC1	-2.67% (inactive)
NC(=O)C1CCN(C(=O)/C(=C/c2ccco2)NC(=O)c2ccccc2)CC1	35.1% (active)
Cc1ccccc1Nc1nc(-c2cccnc2)cs1	1.18% (inactive)
CCOc1ccccc1NC(=O)CCc1nnc2ccc(NCc3ccco3)nn12	21.1% (inactive)
CC(C)CN(CC(C)C)CC(O)CN(c1ccccc1)S(=O)(=O)c1ccccc1[N+](=O)[O-] (centres undefined)	2.89% (inactive)
CCC(C)C(=O)Nc1ccccc1N1CCN(c2ccc(F)cc2)CC1 (centres undefined)	4% (inactive)
O=[N+]([O-])c1cccc(S(=O)(=O)NCc2ccccn2)c1	-8.77% (inactive)
CCOC(=O)C1CCCN(S(=O)(=O)c2ccc3c(c2)C(C)(C)C(=O)N3C)C1 (centres undefined)	7.85% (inactive)
Cc1ccc(NC(=O)Nc2cccc(C(F)(F)F)c2)nc1	-4.58% (inactive)
CCOC(=O)c1c(-c2ccccc2)oc2cc(Br)c(O)cc12	-7.24% (inactive)
COc1ccc(/C=C/C(=O)Nc2cccnc2)cc1OC	-3.57% (inactive)
Oc1cccc(/C=N/Nc2ccc(Cl)nn2)c1O	60.9% (active)
COc1cc(NC(=O)C2=CC(c3ccco3)=NS(=O)(=O)N2C)cc(OC)c1OC	3.32% (inactive)
Cc1ccc(-c2n[nH]c(=S)n2/N=C/c2cc3c(cc2[N+](=O)[O-])OCO3)cc1	17.7% (inactive)
COc1ccc2oc(=O)cc(-c3cc4ccccc4o3)c2c1	21.1% (inactive)
O=C(O)CCn1c(Cc2ccccc2)nc2ccccc21	-1.96% (inactive)
CCC(O)CNc1nc(-n2nc(C)cc2C)nc2sc3c(c12)CC(C)(C)OC3 (centres undefined)	-1.41% (inactive)

Structure (SMILES)	inhibition
CC(C)C1Cc2c(sc3c2c(=O)n(-c2ccccc2)c2nncn32)CO1 (centres undefined)	9.11% (inactive)
O=C(NNc1c2ccccc2nc2ccccc12)c1cc2ccccc2cc1O	1.24% (inactive)
COc1cc(Nc2nc3ccc(Cl)cc3n3cnnc23)cc(OC)c1OC	-5.42% (inactive)
Cc1nc([N+](=O)[O-])nn1C12CC3CC(CC(Br)(C3)C1)C2	13.9% (inactive)
CN(C)c1ccnc2sc(C(=O)c3ccccc3)c(N)c12	1.38% (inactive)
CC(C)OCCCNC(=O)CN1C(=O)/C(=C/c2ccccc2F)Oc2ccccc21	-19.2% (inactive)
COc1ccc(Cc2nnc(N/N=C/c3ccccc3O)[nH]c2=O)cc1OC	54.3% (active)
CC(=O)N(c1ccc2oc(=O)sc2c1)S(=O)(=O)c1ccc(C)cc1	32.7% (active)
Cc1ccc2c(c1)N(CC(=O)N1CCOCC1)C(=O)CO2	-1.57% (inactive)
CCOc1ccccc1N1C(=O)CC(Sc2nccc(C)n2)C1=O (centres undefined)	-4.13% (inactive)
Cc1ccc(Cc2cnc(NC(=O)/C(C#N)=C/c3ccc(-c4cccc([N+](=O)[O-])c4)o3)s2)cc1	1.04% (inactive)
COc1ccc(CCN(C)C(=O)C23CC4CC(CC(Cl)(C4)C2)C3)cc1OC	-8.52% (inactive)
O=C(CC(n1cncn1)C(Cl)(Cl)Cl)c1ccc([N+](=O)[O-])cc1 (centres undefined)	55.3% (active)
O=C(Nc1ccccc1Cl)Nn1cnnc1	77.6% (active)
COCCCNC(=O)CN1C(=O)CSc2ccc(S(=O)(=O)N3CCOCC3)cc21	6.04% (inactive)
CC1CCC2(CC1)NC(=O)N(Cc1nnc(-c3cccs3)o1)C2=O (centres undefined)	-3.12% (inactive)
CCOc1ccccc1-c1cc(C(=O)N/N=C(\C)c2cccnc2)c2ccccc2n1	1.07% (inactive)
COc1ccc(OC)c(Nc2nc(-c3ccc(O)c(O)c3)cs2)c1	56.5% (active)
Clc1cc(-c2ccc(/C=N/n3cnnc3)o2)ccc1Br	-0.09% (inactive)
CCOc1ccc2nc(NC(=O)c3cc([N+](=O)[O-])ccc3N3CCOCC3)sc2c1	-2.3% (inactive)
N#C/C(=C\c1ccc(-c2cccc([N+](=O)[O-])c2)o1)C(=O)NCCN1CCOCC1	2.81% (inactive)
COc1ccc(NC(=O)ON=C2c3ccccc3-c3ccccc32)cc1	-2.03% (inactive)
CCn1ccnc1CNC(=O)CC1C(=O)NCCN1Cc1ccc(F)cc1Cl (centres undefined)	33.7% (active)
CC(C)(C)NC(=O)NC(=O)COC(=O)C1c2ccccc2Oc2ccccc21	6.75% (inactive)

Structure (SMILES)	inhibition
Cc1ccc(-n2c(C)nnc2SCC(=O)NC2CC2)cc1	6.7% (inactive)
CC(=O)N(C)c1ccc(NC(=O)C(F)(F)F)cc1	-1.27% (inactive)
Cc1[nH]n(-c2ccccc2)c(=O)c1/C=N/NC(=O)c1ccoc1C	-3.48% (inactive)
Cc1cc(C)nc(Nc2ncn[nH]2)n1	70.4% (active)
O=C(CCN1CCN(C/C=C/c2ccccc2)CC1)Nc1ccccc1Cl	-14.5% (inactive)
CC(=O)N1CCOc2ccc(S(=O)(=O)N3CCN(c4cccc(C(F)(F)F)c4)CC3)cc21	-2.98% (inactive)
N#Cc1cccc(CN2CCC(=O)N([C@H](CO)c3ccccc3)CC2)c1	-11.8% (inactive)
CN(C)c1ccc(C(CC(=O)O)C(=O)O)cc1 (centres undefined)	33.2% (active)
CC1=CC(C)(C)N(C(=O)CSc2nnc(-c3ccccc3)o2)c2ccc(C)cc21	1.48% (inactive)
CCOC(=O)c1ccc(NC(=S)N2CCN(c3ccccn3)CC2)cc1	0.52% (inactive)
CCOc1ccc(C(=O)CCN2CCOCC2)cc1	-12.6% (inactive)
O=C(O)c1cccc(NC(=S)N/N=C/c2c[nH]c3ccccc23)c1	38.5% (active)
O=C(CSc1ncn[nH]1)Nc1ccnc2ccccc12	71.8% (active)
CC1CCN(C(=S)c2ccc(-c3ccc(Cl)cc3Cl)o2)CC1	4.16% (inactive)
[2H]C(CCOS(N)(=O)=O)c1ccccc1 (centres undefined)	-1.1% (inactive)
COC(=O)C1CCN(C(=O)c2ccc3oc(Cc4ccc(Cl)cc4)nc3c2)CC1	6.38% (inactive)
Nn1cnnc1N/N=C/c1cc([N+](=O)[O-])c(Cl)cc1Cl	30% (active)
Cc1ccc2nc(-c3ccncc3)cc(C(=O)Nc3ccncc3)c2c1	1.48% (inactive)
Cc1cccc([C@@H]2[C@@H]3C(=O)N(Cc4ccccc4)C(=O)[C@@H]3[C@]3(C)C(=O)N(c4ccc(Br)cc4)C(=O)N23)c1	-12% (inactive)
COc1ccc(C2C3=C(CCCC3=O)N(CC(=O)O)C3=C2C(=O)CCC3)cc1	5.23% (inactive)
O=C(COC(=O)c1ccc(N2CCCC2=O)cc1)c1ccc(OC(F)F)cc1	0.74% (inactive)
CCOc1ccc(OCC)c(NC(=O)CCS(=O)(=O)c2ccc(C)cc2)c1	-4.08% (inactive)

Source: PubChem BioAssay AID1822 (The Scripps Research Institute Molecular Screening Center, 2009)
